# Test results taken from the supplement of paper PMC8728848.
# The entries come from a sample that favours the strongest signals as a whole.
# B1: BDCA-2 (Homo sapiens), Q8WTT0 (protein)
# chain: MVPEEEPQDREKGLWWFQLKVWSMAVVSILLLSVCFTVSSVVPHNFMYSKTVKRLSKLREYQQYHPSLTCVMEGKDIEDWSCCPTPWTSFQSSCYFISTGMQSWTKSQKNCSVMGADLVVINTREEQDFIIQNLKRNSSYFLGLSDPGGRRHWQWVDQTPYNENVTFWHSGEPNNLDERCAIINFRSSEEWGWNDIHCHVPQKSICKMKKIYI
# Tests used:
# Experiment in all cases: glycan array binding signal (z-score within array); higher = stronger binding
# Conditions in all cases: glycan notation: IUPAC condensed, linker removed
# [1] = target: Fuc(a1-2)Gal(b1-4)GlcNAc(b1-2)Man(a1-3)[Fuc(a1-2)Gal(b1-4)GlcNAc(b1-2)Man(a1-6)]Man(b1-4)GlcNAc(b1-4)GlcNAc
# Procedure, shortened: (§1)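 The binding signal is a Z-score computed within each array and averaged over linkers. Arrays of the same protein sequence at different concentrations or buffers were also averaged together. Data originate from 3228 arrays in the Consortium for Functional Glycomics database, kept only where the protein sequence was available.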
# [2] = target: Fuc(a1-2)Gal(b1-4)GlcNAc(b1-2)[Fuc(a1-2)Gal(b1-4)GlcNAc(b1-4)]Man(a1-3)[Fuc(a1-2)Gal(b1-4)GlcNAc(b1-2)Man(a1-6)]Man(b1-4)GlcNAc(b1-4)GlcNAc
# Procedure, shortened: as §1
# [3] = target: Fuc(a1-2)Gal(b1-4)GlcNAc(b1-3)Gal(b1-4)GlcNAc
# Procedure, shortened: as §1
# Fuc(a1-2)[Gal(a1-3)]Gal = target: Fuc(a1-2)[Gal(a1-3)]Gal
# Procedure, shortened: as §1
# [4] = target: Fuc(a1-2)[Gal(a1-3)]Gal(b1-3)GalNAc(b1-3)Gal(a1-4)Gal(b1-4)Glc
# Procedure, shortened: as §1
# [5] = target: Fuc(a1-3)[Gal(b1-4)]GlcNAc
# Procedure, shortened: as §1
# Gal(a1-3)Gal = target: Gal(a1-3)Gal
# Procedure, shortened: as §1
# [6] = target: Gal(a1-4)Gal(b1-4)GlcNAc(b1-2)Man(a1-3)[Gal(a1-4)Gal(b1-4)GlcNAc(b1-2)Man(a1-6)]Man(b1-4)GlcNAc(b1-4)GlcNAc
# Procedure, shortened: as §1
# [7] = target: Gal(b1-3)GlcNAc(b1-2)Man(a1-3)[Gal(b1-3)GlcNAc(b1-2)Man(a1-6)]Man(b1-4)GlcNAc(b1-4)GlcNAc
# Procedure, shortened: as §1
# [8] = target: Gal(b1-3)GlcNAc(b1-3)Gal(b1-3)GlcNAc
# Procedure, shortened: as §1
# [9] = target: Gal(b1-3)GlcNAc(b1-3)Gal(b1-4)GlcNAc(b1-2)Man(a1-3)[Gal(b1-3)GlcNAc(b1-3)Gal(b1-4)GlcNAc(b1-2)Man(a1-6)]Man(b1-4)GlcNAc(b1-4)GlcNAc
# Procedure, shortened: as §1
# [10] = target: Gal(b1-3)[Fuc(a1-4)]GlcNAc
# Procedure, shortened: as §1
# [11] = target: Gal(b1-4)GlcNAc(b1-2)Man(a1-3)Man(b1-4)GlcNAc(b1-4)GlcNAc
# Procedure, shortened: as §1
# [12] = target: Gal(b1-4)GlcNAc(b1-2)Man(a1-3)[Gal(b1-4)GlcNAc(b1-2)Man(a1-6)]Man(b1-4)GlcNAc(b1-4)GlcNAc
# Procedure, shortened: as §1
# [13] = target: Gal(b1-4)GlcNAc(b1-2)Man(a1-3)[Gal(b1-4)GlcNAc(b1-2)Man(a1-6)]Man(b1-4)GlcNAc(b1-4)[Fuc(a1-6)]GlcNAc
# Procedure, shortened: as §1
# [14] = target: Gal(b1-4)GlcNAc(b1-2)Man(a1-3)[Gal(b1-4)GlcNAc(b1-2)Man(a1-6)][GlcNAc(b1-4)]Man(b1-4)GlcNAc(b1-4)[Fuc(a1-6)]GlcNAc
# Procedure, shortened: as §1
# [15] = target: Gal(b1-4)GlcNAc(b1-2)Man(a1-3)[GlcNAc(b1-2)Man(a1-6)]Man(b1-4)GlcNAc(b1-4)GlcNAc
# Procedure, shortened: as §1
# [16] = target: Gal(b1-4)GlcNAc(b1-2)Man(a1-3)[Man(a1-6)]Man(b1-4)GlcNAc(b1-4)GlcNAc
# Procedure, shortened: as §1
# [17] = target: Gal(b1-4)GlcNAc(b1-2)[Gal(b1-4)GlcNAc(b1-4)]Man(a1-3)[GlcNAc(b1-4)][Gal(b1-4)GlcNAc(b1-2)[Gal(b1-4)GlcNAc(b1-6)]Man(a1-6)]Man(b1-4)GlcNAc(b1-4)GlcNAc
# Procedure, shortened: as §1
# [18] = target: Gal(b1-4)GlcNAc(b1-2)[Gal(b1-4)GlcNAc(b1-6)]Man(a1-6)[Gal(b1-4)GlcNAc(b1-2)Man(a1-3)]Man(b1-4)GlcNAc(b1-4)GlcNAc
# Procedure, shortened: as §1
# [19] = target: Gal(b1-4)GlcNAc(b1-2)[Gal(b1-4)GlcNAc(b1-6)]Man(a1-6)[Gal(b1-4)GlcNAc(b1-2)Man(a1-3)]Man(b1-4)GlcNAc(b1-4)[Fuc(a1-6)]GlcNAc
# Procedure, shortened: as §1
# [20] = target: Gal(b1-4)GlcNAc(b1-3)Gal(b1-4)GlcNAc(b1-3)Gal(b1-4)GlcNAc
# Procedure, shortened: as §1
# Gal6S(b1-4)GlcNAc6S = target: Gal6S(b1-4)GlcNAc6S
# Procedure, shortened: as §1
# GalNAc(a1-3)GalNAc = target: GalNAc(a1-3)GalNAc
# Procedure, shortened: as §1
# [21] = target: GalNAc(a1-3)GalNAc(b1-3)Gal(a1-4)Gal(b1-4)GlcNAc
# Procedure, shortened: as §1
# GalNAc(b1-6)GalNAc = target: GalNAc(b1-6)GalNAc
# Procedure, shortened: as §1
# GlcA(b1-3)GlcNAc = target: GlcA(b1-3)GlcNAc
# Procedure, shortened: as §1
# [22] = target: GlcA3S(b1-3)Gal(b1-4)GlcNAc(b1-2)Man
# Procedure, shortened: as §1
# GlcNAc(b1-3)Gal(b1-4)Glc = target: GlcNAc(b1-3)Gal(b1-4)Glc
# Procedure, shortened: as §1
# [23] = target: GlcNAc(b1-3)Gal(b1-4)GlcNAc(b1-3)GalNAc
# Procedure, shortened: as §1
# [24] = target: GlcNAc(b1-4)GlcNAc(b1-4)GlcNAc
# Procedure, shortened: as §1
# [25] = target: Man(a1-3)[Man(a1-6)]Man(a1-6)[Man(a1-2)Man(a1-3)]Man(b1-4)GlcNAc(b1-4)GlcNAc
# Procedure, shortened: as §1
# [26] = target: Man(a1-3)[Man(a1-6)]Man(a1-6)[Man(a1-3)]Man
# Procedure, shortened: as §1
# [27] = target: Man(a1-3)[Man(a1-6)]Man(a1-6)[Man(a1-3)]Man(b1-4)GlcNAc(b1-4)GlcNAc
# Procedure, shortened: as §1
# [28] = target: Man(a1-3)[Man(a1-6)]Man(b1-4)GlcNAc(b1-4)[Fuc(a1-6)]GlcNAc
# Procedure, shortened: as §1
# [29] = target: Neu5Ac(a2-3)Gal(b1-3)GlcNAc(b1-2)Man(a1-3)[Neu5Ac(a2-3)Gal(b1-3)GlcNAc(b1-2)Man(a1-6)]Man(b1-4)GlcNAc(b1-4)GlcNAc
# Procedure, shortened: as §1
# [30] = target: Neu5Ac(a2-3)Gal(b1-3)GlcNAc(b1-3)Gal(b1-3)GlcNAc
# Procedure, shortened: as §1
# [31] = target: Neu5Ac(a2-3)Gal(b1-3)GlcNAc(b1-6)GalNAc
# Procedure, shortened: as §1
# Neu5Ac(a2-6)Gal = target: Neu5Ac(a2-6)Gal
# Procedure, shortened: as §1
# Neu5Ac(a2-6)Gal(b1-4)Glc = target: Neu5Ac(a2-6)Gal(b1-4)Glc
# Procedure, shortened: as §1
# [32] = target: Neu5Ac(a2-6)Gal(b1-4)GlcNAc
# Procedure, shortened: as §1
# [33] = target: Neu5Ac(a2-6)Gal(b1-4)GlcNAc(b1-2)Man(a1-6)[Gal(b1-4)GlcNAc(b1-2)Man(a1-3)]Man(b1-4)GlcNAc(b1-4)GlcNAc
# Procedure, shortened: as §1
# [34] = target: Neu5Ac(a2-6)Gal(b1-4)GlcNAc(b1-3)Gal(b1-4)GlcNAc(b1-3)Gal(b1-4)GlcNAc
# Procedure, shortened: as §1
# [35] = target: Neu5Ac(a2-6)Gal(b1-4)GlcNAc(b1-6)[Gal(b1-3)]GalNAc
# Procedure, shortened: as §1
# Neu5Ac(a2-8)Neu5Ac = target: Neu5Ac(a2-8)Neu5Ac
# Procedure, shortened: as §1
# [36] = target: Neu5Ac(a2-8)Neu5Ac(a2-3)Gal(b1-4)GlcNAc
# Procedure, shortened: as §1
# [37] = target: Neu5Ac(a2-8)Neu5Ac(a2-8)Neu5Ac(a2-8)Neu5Ac(a2-3)[GalNAc(b1-4)]Gal(b1-4)Glc
# Procedure, shortened: as §1
# [38] = target: Neu5Gc(a2-3)Gal(b1-4)GlcNAc(b1-3)Gal(b1-4)GlcNAc(b1-2)Man(a1-3)[Neu5Gc(a2-3)Gal(b1-4)GlcNAc(b1-3)Gal(b1-4)GlcNAc(b1-2)Man(a1-6)]Man(b1-4)GlcNAc(b1-4)GlcNAc
# Procedure, shortened: as §1
# [39] = target: Neu5Gc(a2-8)Neu5Gc(a2-3)Gal(b1-4)GlcNAc
# Procedure, shortened: as §1
binder,measurement,setting,value
B1,glycan array binding signal (z-score),[1],-0.085
same,glycan array binding signal (z-score),[2],-0.163
same,glycan array binding signal (z-score),[3],-0.038
same,glycan array binding signal (z-score),Fuc(a1-2)[Gal(a1-3)]Gal,-0.099
same,glycan array binding signal (z-score),[4],-0.11
same,glycan array binding signal (z-score),[5],-0.224
same,glycan array binding signal (z-score),Gal(a1-3)Gal,-0.284
same,glycan array binding signal (z-score),[6],8.11
same,glycan array binding signal (z-score),[7],7.94
same,glycan array binding signal (z-score),[8],-0.16
same,glycan array binding signal (z-score),[9],-0.163
same,glycan array binding signal (z-score),[10],-0.188
same,glycan array binding signal (z-score),[11],5.76
same,glycan array binding signal (z-score),[12],8.18
same,glycan array binding signal (z-score),[13],3.64
same,glycan array binding signal (z-score),[14],3.96
same,glycan array binding signal (z-score),[15],6.87
same,glycan array binding signal (z-score),[16],3.54
same,glycan array binding signal (z-score),[17],-0.146
same,glycan array binding signal (z-score),[18],6.95
same,glycan array binding signal (z-score),[19],8.21
same,glycan array binding signal (z-score),[20],-0.237
same,glycan array binding signal (z-score),Gal6S(b1-4)GlcNAc6S,-0.168
same,glycan array binding signal (z-score),GalNAc(a1-3)GalNAc,-0.119
same,glycan array binding signal (z-score),[21],-0.114
same,glycan array binding signal (z-score),GalNAc(b1-6)GalNAc,-0.153
same,glycan array binding signal (z-score),GlcA(b1-3)GlcNAc,-0.153
same,glycan array binding signal (z-score),[22],-0.151
same,glycan array binding signal (z-score),GlcNAc(b1-3)Gal(b1-4)Glc,0.173
same,glycan array binding signal (z-score),[23],-0.167
same,glycan array binding signal (z-score),[24],-0.228
same,glycan array binding signal (z-score),[25],-0.087
same,glycan array binding signal (z-score),[26],-0.163
same,glycan array binding signal (z-score),[27],-0.184
same,glycan array binding signal (z-score),[28],-0.173
same,glycan array binding signal (z-score),[29],-0.169
same,glycan array binding signal (z-score),[30],-0.196
same,glycan array binding signal (z-score),[31],-0.169
same,glycan array binding signal (z-score),Neu5Ac(a2-6)Gal,-0.173
same,glycan array binding signal (z-score),Neu5Ac(a2-6)Gal(b1-4)Glc,-0.252
same,glycan array binding signal (z-score),[32],-0.282
same,glycan array binding signal (z-score),[33],11.8
same,glycan array binding signal (z-score),[34],-0.186
same,glycan array binding signal (z-score),[35],-0.164
same,glycan array binding signal (z-score),Neu5Ac(a2-8)Neu5Ac,-0.243
same,glycan array binding signal (z-score),[36],-0.192
same,glycan array binding signal (z-score),[37],-0.318
same,glycan array binding signal (z-score),[38],-0.153
same,glycan array binding signal (z-score),[39],-0.189
